Laboratory results reported in PubChem BioAssay AID1159580 (chemical genetic matrix, 2015).
“And” between values parts separate entries of the source, which are not always exact repeats. Identical values can stand only once. About 2,000 (36%) of roughly 5,500 compounds were called active. Roughly 18% stayed inconclusive and do not appear here. Rule as the data show it: active = normalized growth mostly below about 0.91 (no sharp cut-off); inconclusive = no clear call, values can overlap the other calls; inactive = mostly above about 0.92. The list shows a part of the results.

Assay: chemical genetic growth profiling, strain panel (AID 1159580);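 also: tested at 20 µM; growth read once vehicle control cultures reached saturation at 30 °C; 1 = growth at the plate median or of vehicle wells; lower values mean less growth of the strain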
Conditions: growth OD
[1] = S. cerevisiae deletion strains, locus YAL013W, strain DEP1, stronger effect = lower value
[2] = S. cerevisiae deletion strains, locus YBR021W, strain FUR4, stronger effect = lower value
[3] = S. cerevisiae deletion strains, locus YBR229C, strain ROT2, stronger effect = lower value
[4] = S. cerevisiae deletion strains, locus YCL029C, strain bik1, stronger effect = lower value
[5] = S. cerevisiae deletion strains, locus YDL035C, strain GPR1, stronger effect = lower value
[6] = S. cerevisiae deletion strains, locus YDL074C, strain BRE1, stronger effect = lower value
[7] = S. cerevisiae deletion strains, locus YDL101C, strain DUN1, stronger effect = lower value
[8] = S. cerevisiae deletion strains, locus YDL134C, strain PPH21, stronger effect = lower value
[9] = S. cerevisiae deletion strains, locus YDL185W, strain tfp1, stronger effect = lower value
[10] = S. cerevisiae deletion strains, locus YDL192W, strain arf1, stronger effect = lower value
[11] = S. cerevisiae deletion strains, locus YDR101C, strain arx1, stronger effect = lower value
[12] = S. cerevisiae deletion strains, locus YDR150W, strain NUM1, stronger effect = lower value
[13] = S. cerevisiae deletion strains, locus YDR162C, strain NBP2, stronger effect = lower value
[14] = S. cerevisiae deletion strains, locus YDR318W, strain mcm21, stronger effect = lower value
[15] = S. cerevisiae deletion strains, locus YDR388W, stronger effect = lower value
[16] = S. cerevisiae deletion strains, locus YDR502C, strain sam2, stronger effect = lower value
[17] = S. cerevisiae deletion strains, locus YEL061C, strain CIN8, stronger effect = lower value
[18] = S. cerevisiae deletion strains, locus YER110C, stronger effect = lower value
[19] = S. cerevisiae deletion strains, locus YER155C, strain BEM2, stronger effect = lower value
[20] = S. cerevisiae deletion strains, locus YER167W, strain BCK2, stronger effect = lower value
[21] = S. cerevisiae deletion strains, locus YGL078C, strain dbp3, stronger effect = lower value
[22] = S. cerevisiae deletion strains, locus YGL086W, strain mad1, stronger effect = lower value
[23] = S. cerevisiae deletion strains, locus YGL248W, strain PDE1, stronger effect = lower value
[24] = S. cerevisiae deletion strains, locus YGR078C, strain PAC10, stronger effect = lower value
[25] = S. cerevisiae deletion strains, locus YGR135W, strain pre9, stronger effect = lower value
[26] = S. cerevisiae deletion strains, locus YGR229C, strain SMI1, stronger effect = lower value
[27] = S. cerevisiae deletion strains, locus YGR252W, strain gcn5, stronger effect = lower value
[28] = S. cerevisiae deletion strains, locus YHR030C, strain SLT2, stronger effect = lower value
[29] = S. cerevisiae deletion strains, locus YHR079C, strain IRE1 (second series), stronger effect = lower value
[30] = S. cerevisiae deletion strains, locus YHR079C, strain IRE1, stronger effect = lower value
[31] = S. cerevisiae deletion strains, locus YHR094C, strain hxt1, stronger effect = lower value
[32] = S. cerevisiae deletion strains, locus YHR129C, strain ARP1, stronger effect = lower value
[33] = S. cerevisiae deletion strains, locus YHR200W, strain rpn10, stronger effect = lower value
[34] = S. cerevisiae deletion strains, locus YIL066C, strain RNR3, stronger effect = lower value
[35] = S. cerevisiae deletion strains, locus YIL073C, strain SPO22, stronger effect = lower value
[36] = S. cerevisiae deletion strains, locus YIL125W, strain kgd1, stronger effect = lower value
[37] = S. cerevisiae deletion strains, locus YIR030C, strain dcg1, stronger effect = lower value
[38] = S. cerevisiae deletion strains, locus YJL095W, strain BCK1, stronger effect = lower value
[39] = S. cerevisiae deletion strains, locus YJL134W, strain LCB3, stronger effect = lower value
[40] = S. cerevisiae deletion strains, locus YJL168C, strain set2, stronger effect = lower value
[41] = S. cerevisiae deletion strains, locus YJL187C, strain SWE1 (second series), stronger effect = lower value
[42] = S. cerevisiae deletion strains, locus YJR043C, strain POL32, stronger effect = lower value
[43] = S. cerevisiae deletion strains, locus YJR066W, strain TOR1, stronger effect = lower value
[44] = S. cerevisiae deletion strains, locus YJR075W, strain HOC1, stronger effect = lower value
[45] = S. cerevisiae deletion strains, locus YKL009W, strain mrt4, stronger effect = lower value
[46] = S. cerevisiae deletion strains, locus YKL068W, stronger effect = lower value
[47] = S. cerevisiae deletion strains, locus YKL085W, strain MDH1 (second series), stronger effect = lower value
[48] = S. cerevisiae deletion strains, locus YKL085W, strain MDH1, stronger effect = lower value
[49] = S. cerevisiae deletion strains, locus YKL190W, strain CNB1, stronger effect = lower value
[50] = S. cerevisiae deletion strains, locus YKR001C, strain vps1, stronger effect = lower value
[51] = S. cerevisiae deletion strains, locus YLR039C, strain RIC1, stronger effect = lower value
[52] = S. cerevisiae deletion strains, locus YLR058C, strain SHM2, stronger effect = lower value
[53] = S. cerevisiae deletion strains, locus YLR102C, strain apc9, stronger effect = lower value
[54] = S. cerevisiae deletion strains, locus YLR113W, strain HOG1, stronger effect = lower value
[55] = S. cerevisiae deletion strains, locus YLR262C, strain YPT6, stronger effect = lower value
[56] = S. cerevisiae deletion strains, locus YLR268W, strain sec22, stronger effect = lower value
[57] = S. cerevisiae deletion strains, locus YLR330W, strain CHS5, stronger effect = lower value
[58] = S. cerevisiae deletion strains, locus YLR342W, strain FKS1 (second series), stronger effect = lower value
[59] = S. cerevisiae deletion strains, locus YLR371W, strain rom2, stronger effect = lower value
[60] = S. cerevisiae deletion strains, locus YLR418C, strain cdc73, stronger effect = lower value
[61] = S. cerevisiae deletion strains, locus YML016C, strain PPZ1, stronger effect = lower value
[62] = S. cerevisiae deletion strains, locus YML032C, strain rad52, stronger effect = lower value
[63] = S. cerevisiae deletion strains, locus YML124C, strain tub3, stronger effect = lower value
[64] = S. cerevisiae deletion strains, locus YMR078C, strain ctf18, stronger effect = lower value
[65] = S. cerevisiae deletion strains, locus YMR223W, strain ubp8, stronger effect = lower value
[66] = S. cerevisiae deletion strains, locus YMR263W, strain SAP30, stronger effect = lower value
[67] = S. cerevisiae deletion strains, locus YMR307W, strain GAS1, stronger effect = lower value
[68] = S. cerevisiae deletion strains, locus YNL067W, strain RPL9B, stronger effect = lower value
[69] = S. cerevisiae deletion strains, locus YNL128W, strain TEP1, stronger effect = lower value
[70] = S. cerevisiae deletion strains, locus YNL153C, strain GIM3, stronger effect = lower value
[71] = S. cerevisiae deletion strains, locus YNL233W, strain BNI4, stronger effect = lower value
[72] = S. cerevisiae deletion strains, locus YNL250W, strain rad50, stronger effect = lower value
[73] = S. cerevisiae deletion strains, locus YNL271C, strain bni1, stronger effect = lower value
[74] = S. cerevisiae deletion strains, locus YNL298W, strain CLA4, stronger effect = lower value
[75] = S. cerevisiae deletion strains, locus YNL307C, strain MCK1, stronger effect = lower value
[76] = S. cerevisiae deletion strains, locus YNL322C, strain KRE1, stronger effect = lower value
[77] = S. cerevisiae deletion strains, locus YNR052C, strain pop2, stronger effect = lower value
[78] = S. cerevisiae deletion strains, locus YOL006C, strain TOP1, stronger effect = lower value
[79] = S. cerevisiae deletion strains, locus YOL012C, strain htz1
[80] = S. cerevisiae deletion strains, locus YOL147C, strain pex11, stronger effect = lower value
[81] = S. cerevisiae deletion strains, locus YOR061W, strain CKA2, stronger effect = lower value
[82] = S. cerevisiae deletion strains, locus YOR069W, strain VPS5, stronger effect = lower value
[83] = S. cerevisiae deletion strains, locus YOR136W, strain idh2, stronger effect = lower value
[84] = S. cerevisiae deletion strains, locus YOR144C, strain elg1, stronger effect = lower value
[85] = S. cerevisiae deletion strains, locus YOR184W, strain ser1, stronger effect = lower value
[86] = S. cerevisiae deletion strains, locus YOR231W, strain MKK1, stronger effect = lower value
[87] = S. cerevisiae deletion strains, locus YOR316C, strain cot1, stronger effect = lower value
[88] = S. cerevisiae deletion strains, locus YPL055C, strain LGE1, stronger effect = lower value
[89] = S. cerevisiae deletion strains, locus YPL241C, strain CIN2, stronger effect = lower value
[90] = S. cerevisiae deletion strains, locus YPL256C, strain CLN2, stronger effect = lower value
[91] = S. cerevisiae deletion strains, locus YPR119W, strain clb2, stronger effect = lower value
[92] = S. cerevisiae deletion strains, locus YPR141C, strain kar3, stronger effect = lower value
[93] = S. cerevisiae deletion strains, locus YPR163C, strain tif3, stronger effect = lower value
[94] = S. cerevisiae deletion strains, locus YPR167C, strain met16, stronger effect = lower value
[95] = S. cerevisiae deletion strains, strain wtn01, stronger effect = lower value
[96] = S. cerevisiae strains, strain wild type, stronger effect = lower value

Measured: normalized growth

N[C@@H](Cc1cc(I)c(Oc2ccc(O)c(I)c2)c(I)c1)C(=O)O
active: [30] 0.846
inactive: [1] 1.02 | [2] 1.01 | [3] 0.998 | [4] 1 | [5] 1.01 | [6] 1.03 | [7] 1.02 | [8] 1.01 | [9] 1 | [10] 1 | [11] 0.986 | [12] 1.01 | [13] 1.02 | [14] 0.982 | [15] 1 | [16] 0.987 | [17] 1 | [18] 1 | [19] 1.01 | [20] 1 | [21] 1 | [22] 0.99 | [23] 1.01 | [24] 1.01 | [25] 0.991 | [26] 1.02 | [27] 0.929 | [28] 1 and 0.914 | [29] 0.99 | [31] 1.01 | [32] 0.999 | [33] 0.994 | [34] 1.01 | [35] 1.02 | [36] 1 | [37] 1 | [38] 0.971 and 0.977 | [39] 1.01 | [40] 1 | [41] 1 | [42] 1.01 | [43] 0.864 | [44] 0.996 | [45] 0.979 | [46] 1.01 | [47] 1.03 | [48] 1.03 | [49] 1.01 | [50] 0.967 | [51] 0.978 | [52] 1.01 | [53] 0.999 | [54] 1.03 | [55] 0.993 | [56] 0.982 | [57] 1.01 | [58] 1.01 | [59] 1 | [60] 0.951 | [61] 1.01 | [62] 0.981 | [63] 1.01 | [64] 1.01 | [65] 0.984 | [66] 1 | [67] 1.06 | [68] 1.02 | [69] 1.02 | [70] 1.01 | [71] 1 | [72] 1.01 | [73] 0.995 | [74] 1 | [75] 0.939 | [76] 1.02 | [77] 0.996 | [78] 0.992 | [79] 1.15 | [80] 0.996 | [81] 1.01 | [82] 1 | [83] 1 | [84] 1 | [85] 0.963 | [86] 1.01 | [87] 0.998 | [88] 1.05 | [89] 1.01 | [90] 0.964 | [91] 1.01 | [92] 1.01 | [93] 1.01 | [94] 1 | [95] 0.984 | [96] 1.01

O=C(O)Cc1cc(I)c(Oc2cc(I)c(O)c(I)c2)c(I)c1
0.989 (inactive) and 0.84 (active): [28]
active: [30] 0.762 | [46] 0.917 | [47] 0.924 | [48] 0.924 | [54] 0.418 | [86] 0.67 | [90] 0.679 | [93] 0.719
inactive: [1] 0.948 | [2] 1.03 | [3] 0.936 | [4] 0.96 | [5] 0.982 | [6] 0.942 | [7] 0.955 | [8] 0.968 | [9] 0.931 | [10] 0.957 | [11] 0.979 | [12] 0.943 | [13] 0.847 | [14] 0.98 | [15] 0.955 | [16] 0.957 | [17] 0.964 | [18] 0.973 | [19] 0.97 | [20] 0.97 | [21] 0.94 | [22] 0.982 | [23] 0.965 | [24] 0.958 | [25] 0.942 | [26] 0.973 | [27] 1.06 | [29] 0.973 | [31] 0.956 | [32] 0.976 | [33] 0.959 | [34] 0.97 | [35] 1.02 | [36] 0.944 | [37] 0.939 | [38] 0.924 and 0.892 | [39] 0.954 | [40] 0.942 | [41] 0.949 | [42] 1.06 | [43] 0.864 | [44] 1 | [45] 0.945 | [49] 0.946 | [50] 0.931 | [51] 0.817 | [52] 0.959 | [53] 0.935 | [55] 0.749 | [56] 0.963 | [57] 0.967 | [58] 1.02 | [59] 0.987 | [60] 0.911 | [61] 0.95 | [62] 0.983 | [63] 0.951 | [64] 0.96 | [65] 1.01 | [66] 0.944 | [67] 1.07 | [68] 0.969 | [69] 0.952 | [70] 0.951 | S. cerevisiae deletion strains, locus YNL183C, strain NPR1, stronger effect = lower value 0.829 | [71] 0.968 | [72] 0.923 | [73] 0.942 | [74] 0.952 | [75] 0.982 | [76] 0.962 | [77] 0.973 | [78] 0.862 | [79] 0.639 | [80] 0.965 | [81] 0.929 | [82] 0.962 | [83] 0.997 | [84] 0.947 | [85] 1.03 | [87] 0.941 | [88] 0.922 | [89] 0.953 | [91] 0.95 | [92] 0.924 | [94] 0.98 | [95] 0.95 | [96] 0.96
